The values that follow come from PubChem BioAssay.

Test [1] has as its system XIP peptide (Xip251-270) binding. The test is described as follows: small-molecule binders of XIP peptide, primary screen, biochemical, small-molecule microarray, fluorescence 635/667 nm, 0.1 µg/mL protein (AID 1182). Conditions: fluorescent protein binding, 635 nm, higher = more signal, called active from +8 up or from −8 down.
In test [2] the test system is XIP peptide (Xip251-270). The test is described as follows: small-molecule binders of XIP peptide, primary screen, biochemical, small-molecule microarray, fluorescence 635/667 nm, 0.5 µg/mL protein (AID 1183). The settings on record: small-molecule microarray binding, fluorescence 635 nm; higher = more signal.
Test [3] in a line: Plasmodium falciparum growth inhibition, primary screen, strain 3D7, DAPI fluorescence, 100 nL (AID 1184).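 Further: parasites grown inside human red blood cells in medium with human serum.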 The settings on record: P. falciparum 3D7 growth, 3 d, higher = more signal.
The target in test [4] is Homeobox protein Hox-A13 (Mus musculus) (UniProt Q62424). As to the kind of experiment: inhibitors of HoxA13-DNA binding, primary screen, biochemical, fluorescence polarization, labeled oligonucleotide (AID 1185). Conditions: 15 min, higher = more signal, called active from +8 up or from −8 down. On the technique in general: Polarisation of emitted light reports the rotation of a fluorescent probe.

Test [5] in a line: inhibitors of hydroxyurea-induced Chk1 phosphorylation, primary screen, imaging, HeLa, phospho-Chk1 antibody, percent positive cells (AID 1186). The settings on record: hydroxyurea-induced phospho-Chk1 immunofluorescence imaging, higher = more signal.
A short description of test [6]: inhibitors of hydroxyurea-induced Chk1 phosphorylation, primary screen, imaging, HeLa, phospho-Chk1 nuclear intensity (AID 1187). Conditions: hydroxyurea-induced phospho-Chk1 immunofluorescence imaging, higher = more signal.

Active and inactive are the calls of the source. Unless noted, how the calls were made is not given here.

Sequence of Homeobox protein Hox-A13 (Mus musculus) (Q62424 whole entry, looked up): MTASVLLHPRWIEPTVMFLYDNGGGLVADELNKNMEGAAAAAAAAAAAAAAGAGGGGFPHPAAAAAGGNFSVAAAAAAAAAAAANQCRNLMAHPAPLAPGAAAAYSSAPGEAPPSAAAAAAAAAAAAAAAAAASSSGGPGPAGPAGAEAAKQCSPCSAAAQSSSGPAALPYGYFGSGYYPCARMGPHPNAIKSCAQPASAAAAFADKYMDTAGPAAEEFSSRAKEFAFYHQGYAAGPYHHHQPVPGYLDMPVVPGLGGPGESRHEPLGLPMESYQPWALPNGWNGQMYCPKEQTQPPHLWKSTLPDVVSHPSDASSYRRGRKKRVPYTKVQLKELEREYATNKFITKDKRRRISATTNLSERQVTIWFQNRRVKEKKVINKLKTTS

Turning to `CCOC(=O)C1=CC[C@@H](c2ccc([N+](=O)[O-])cc2)N(S(=O)(=O)c2ccc(C)cc2)[C@H]1c1ccccc1`, the composite z-score was 0.353 (inactive) in test [1] and 0.552 in test [2]. Further, the z-score in test [3] is -1.41; in test [4], 2.35 (inactive); in test [5], -0.137 (inactive); in test [6], -0.3 (inactive).

As to `CCCN1C(=O)[C@]2(Cc3ccccc3)N=C(c3ccc(OCCCO)cc3)O[C@@H]2c2ccccc21`, the composite z-score in test [1] is -0.116 (inactive); in test [2], 0.594. Also, the z-score is -2.26 in test [3], -4.81 (inactive) in test [4], -0.143 (inactive) in test [5] and 0.231 (inactive) in test [6].

On to `CN1C(=O)C2C=CC(C(O)C3CCCCC3)N(N3CCCCC3)C2C1=O` (stereo unspecified), for which the composite z-score was 0.269 (inactive) in test [1] and 0.803 in test [2]. In addition, the z-score in test [3] was -0.151; in test [4], -3.82 (inactive); in test [5] it was 0.796 (inactive); in test [6], 0.332 (inactive).

Regarding `NC(=O)NCC#Cc1ccc2c(c1)[C@]1(C(=O)N2)[C@H](C(=O)Nc2nc3ccccc3s2)[C@H]2C(=O)O[C@H](c3ccccc3)[C@H](c3ccccc3)N2[C@@H]1c1ccc(O)cc1`, the composite z-score is 0.207 (inactive) in test [1] and 0.6 in test [2]. The z-score in test [3] is -0.905; in test [4], 0.916 (inactive); in test [5], 0.118 (inactive); in test [6], 0.194 (inactive).

`CO[C@H]1O[C@H](CO)[C@@H](OC(=O)Nc2ccccc2-c2ccccc2)[C@H](OC(=O)Nc2ccc3c(c2)OCO3)[C@@H]1OC(=O)Nc1ccc2c(c1)OCO2`: the figures for the composite z-score in test [1] and in test [2] were 0.882 (inactive) and 0.801, respectively. Besides, the z-score in test [3] is -2.17; in test [4], -3.65 (inactive); in test [5], -0.0753 (inactive); in test [6], 0.24 (inactive).

In the case of `C=CCN1C(=O)[C@]2(CC=C)N=C(c3ccc(OCCCO)cc3)O[C@@H]2c2ccccc21`, the composite z-score in test [1] is 0.935 (inactive); in test [2] it was 0.707. Besides, the z-score in test [3] was -1.96; in test [4], -0.0163 (inactive); in test [5], -0.0194 (inactive); in test [6], 0.169 (inactive).

`COc1cc2c(cc1O)C(C)N(Cc1cc3c(cc1Br)OCO3)CC2` (stereo unspecified): the composite z-score in test [1] is 1.5 (inactive); in test [2], 0.291. For the same compound, the z-score in test [3] was -2.03; in test [4] it was -1.58 (inactive); in test [5] it was -0.765 (inactive); in test [6] it was -1.06 (inactive).

Consider `NCCCCCNC(=O)[C@@H]1C[C@@H]2C(=O)N[C@@H](CCCCN)C(=O)N2[C@@H]1c1cccc(OCCO)c1`, for which the composite z-score in test [1] is 0.824 (inactive); in test [2], 0.793. Moreover, the z-score was -0.119 in test [3], -0.453 (inactive) in test [4], 0.0424 (inactive) in test [5] and -0.0136 (inactive) in test [6].

Take `CC(C)CN1C(=O)[C@@]2(c3ccc([N+](=O)[O-])cc3)CC(=O)N(CC34CC5CC(CC(C5)C3)C4)[C@@H]2c2ccc(CO)cc21`: the composite z-score is 0.141 (inactive) in test [1] and -0.0737 in test [2]. Further, the z-score is -1.14 in test [3], 0.944 (inactive) in test [4], 0.016 (inactive) in test [5] and -0.164 (inactive) in test [6].

On to `O=C1NC(=O)C2C1C=CC(C(O)c1cc(C(F)(F)F)cc(C(F)(F)F)c1)N2Nc1ccc(Cl)cc1Cl` (stereo unspecified), for which the composite z-score in test [1] was 1.75 (inactive); in test [2] it was 0.154. Further, the z-score in test [3] was 0.0295; in test [4], -5.48 (inactive); in test [5], 1.15 (inactive); in test [6] it was 1.26 (inactive).

`Cc1ccc(F)cc1S(=O)(=O)N[C@@H]1CCN(Cc2ccc(OC(C)C)cc2)C1`: the composite z-score in test [1] was -0.46 (inactive); in test [2], -0.701. For the same compound, the z-score in test [3] is -0.85; in test [4], -5.27 (inactive); in test [5] it was 0.239 (inactive); in test [6] it was 1.54 (inactive).

In the case of `C=C[C@H](COC(C)=O)NS(=O)(=O)c1ccc(Br)cc1`, the composite z-score is -0.111 (inactive) in test [1] and 0.238 in test [2]. Besides, the z-score in test [3] was 0.463; in test [4], -0.189 (inactive); in test [5] it was -0.655 (inactive); in test [6], -0.782 (inactive).

Turning to `O=C1C[C@]2(c3ccc([N+](=O)[O-])cc3)C(=O)N(Cc3ccccc3)c3cc(CO)ccc3[C@H]2N1CC12CC3CC(CC(C3)C1)C2`, the composite z-score was 0.0547 (inactive) in test [1] and -1.46 in test [2]. Further, the z-score is -0.734 in test [3], -1.07 (inactive) in test [4], 0.0585 (inactive) in test [5] and -0.785 (inactive) in test [6].

With `CC=CC(O)C1C=CC2C(=O)N(C)C(=O)C2N1N1CCCCC1` (stereo unspecified), the results for the composite z-score in test [1] and in test [2] were 0.102 (inactive) and 0.759, respectively. The z-score was 0.884 in test [3], -7.38 (inactive) in test [4], 0.436 (inactive) in test [5] and -0.297 (inactive) in test [6].

Turning to `COc1ccc([Si](C)(C)[C@H]2[C@H](CC(=O)N3Cc4ccccc4C[C@H]3CO)O[C@@]3(C(=O)N(Cc4cccc(N5CCCCC5=O)c4)c4ccccc43)[C@@H]2C)cc1`, the composite z-score was 0.573 (inactive) in test [1] and 0.743 in test [2]. Besides, the z-score in test [3] was -1.62; in test [4] it was -3.09 (inactive); in test [5] it was -0.507 (inactive); in test [6], -0.35 (inactive).

Take `O=C(CCCCCCC(=O)Nc1ccccc1)N/N=C/c1ccccc1`: the figures for the composite z-score in test [1] and in test [2] were -0.531 (inactive) and -0.57, respectively. The z-score in test [3] is 1.01; in test [4], 0.458 (inactive); in test [5], -0.156 (inactive); in test [6], -0.425 (inactive).

As for `COc1ccc(C(O)C2C=CC3C(=O)N(c4ccccc4)C(=O)C3N2Nc2ccc(C#N)cc2)c2ccccc12` (stereo unspecified), the composite z-score in test [1] is 1.41 (inactive); in test [2] it was 0.728. Moreover, the z-score in test [3] is -0.683; in test [4], 0.744 (inactive); in test [5], -0.294 (inactive); in test [6] it was -0.468 (inactive).

On to `CN(C)CCCNC(=O)[C@@]1(C)c2ccccc2C(=O)N(Cc2cc(C(F)(F)F)cc(C(F)(F)F)c2)[C@H]1c1ccc(CO)cc1`, for which the composite z-score in test [1] was 0.23 (inactive); in test [2] it was -0.987. Besides, the z-score is -1.27 in test [3], -2.7 (inactive) in test [4], -0.0172 (inactive) in test [5] and -0.0753 (inactive) in test [6].

For the compound `COc1ccc([Si](C)(C)[C@H]2[C@H](CCn3cc([C@H](O)c4ccccc4)nn3)O[C@@]3(C(=O)N(Cc4ccc(N5CCC5=O)cc4)c4ccccc43)[C@@H]2C)cc1`, the figures for the composite z-score in test [1] and in test [2] were 0.588 (inactive) and 0.576, respectively. Moreover, the z-score in test [3] is -1.87; in test [4] it was -2.79 (inactive); in test [5], -0.162 (inactive); in test [6], -0.628 (inactive).

Regarding `Cc1ccc(S[C@]2(C(=O)NC3CC3)CC(=O)N(Cc3ccccc3Cl)[C@@H]2c2ccc(CO)cc2I)cc1`, the composite z-score was 0.98 (inactive) in test [1] and 0.824 in test [2]. The z-score in test [3] is 0.287; in test [4], -1.54 (inactive); in test [5] it was 0.159 (inactive); in test [6], 0.858 (inactive).

For the compound `COc1ccccc1CN1C(=O)c2ccccc2[C@@H](C(=O)NC(C)C)[C@@H]1c1ccc(CO)cc1`, the composite z-score is 0.0282 (inactive) in test [1] and 0.905 in test [2]. Further, the z-score in test [3] was -0.425; in test [4], -1.9 (inactive); in test [5], 0.19 (inactive); in test [6] it was 0.686 (inactive).
